# Results as given in paper PMC7862700, “An all-to-all approach to the identification of sequence-specific readers for epigenetic DNA modifications on cytosine”.
# What was measured:
# Test in all cases: DAPPL (digital affinity profiling via proximity ligation, sequencing); 10 mM Tris-HCl pH 7.5, 50 mM NaCl, 1 mM DTT, 4% glycerol, room temperature, 30 min; GST-TFs on glutathione beads, 16-mer random dsDNA library, 0.1% formaldehyde crosslink after washing; high values mean tight binding
# FEV = biological target: T1, FEV (Homo sapiens, UniProt Q99581 1-238); settings: protein: recombinant; tags: N-terminal GST; dsDNA, one strand shown
# T1 sequence: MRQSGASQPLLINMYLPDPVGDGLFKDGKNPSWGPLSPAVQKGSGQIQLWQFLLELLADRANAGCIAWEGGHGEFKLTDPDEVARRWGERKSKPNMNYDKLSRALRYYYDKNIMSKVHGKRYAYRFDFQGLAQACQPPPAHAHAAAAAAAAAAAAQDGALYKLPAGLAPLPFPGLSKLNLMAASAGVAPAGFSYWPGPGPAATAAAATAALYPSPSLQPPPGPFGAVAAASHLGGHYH
# Method in brief: (§1)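 In yeast, human transcription factors were expressed with a GST fusion, then pulled down on glutathione beads and given DNA barcodes. Pooled with a tag-only sample, they were exposed to 200 nmole of a 16-mer random double-stranded DNA library (Tris/NaCl/DTT/glycerol buffer, room temperature, 30 min), washed, crosslinked with 0.1% formaldehyde, proximity-ligated using BsaI/T4 ligase for 1 h at 37 °C, PCR-amplified and read on an Illumina NextSeq500. Each hexamer's frequency of reads for a factor, divided by the matching frequency for the tag-only sample, gives the binding signal.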
# ETV5 = ETV5 (Homo sapiens, UniProt P41161 1-510); settings: protein: recombinant; tags: N-terminal GST; dsDNA, one strand shown
# Method in brief: as §1
# HSF1 = HSF1 (Homo sapiens, UniProt Q00613 1-529); settings: protein: recombinant; tags: N-terminal GST; chain copies: 3; dsDNA, one strand shown
# Method in brief: as §1
# SPIC = biological target: T2, SPIC (Homo sapiens, UniProt Q8N5J4 1-248); settings: protein: recombinant; tags: N-terminal GST; dsDNA, one strand shown
# T2 sequence: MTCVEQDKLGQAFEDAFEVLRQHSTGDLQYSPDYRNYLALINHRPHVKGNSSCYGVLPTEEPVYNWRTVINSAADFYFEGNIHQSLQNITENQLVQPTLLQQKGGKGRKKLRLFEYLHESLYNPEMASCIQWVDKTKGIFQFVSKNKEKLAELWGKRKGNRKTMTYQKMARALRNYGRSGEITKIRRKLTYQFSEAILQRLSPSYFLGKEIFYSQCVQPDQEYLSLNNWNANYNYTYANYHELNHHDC
# Method in brief: as §1
# ELF4 = ELF4 (Homo sapiens, UniProt Q99607 1-663); settings: protein: recombinant; tags: N-terminal GST; dsDNA, one strand shown
# Method in brief: as §1
# ELK4 = biological target: T3, ELK4 (Homo sapiens, UniProt P28324-2 1-405); settings: protein: recombinant; tags: N-terminal GST; dsDNA, one strand shown
# T3 sequence: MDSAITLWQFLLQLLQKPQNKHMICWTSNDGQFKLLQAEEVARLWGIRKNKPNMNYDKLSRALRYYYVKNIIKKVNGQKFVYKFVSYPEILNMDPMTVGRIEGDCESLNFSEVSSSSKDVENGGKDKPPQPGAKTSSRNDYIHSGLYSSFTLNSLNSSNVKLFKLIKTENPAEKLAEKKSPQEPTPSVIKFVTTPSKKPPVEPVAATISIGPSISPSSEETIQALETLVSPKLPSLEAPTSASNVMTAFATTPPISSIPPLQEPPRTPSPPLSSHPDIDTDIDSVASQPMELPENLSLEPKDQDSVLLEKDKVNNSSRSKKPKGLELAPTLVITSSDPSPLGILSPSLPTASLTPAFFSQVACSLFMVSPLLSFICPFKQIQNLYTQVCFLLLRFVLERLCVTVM
# Method in brief: as §1
# ETV2 = biological target: T4, ETV2 (Homo sapiens, UniProt O00321 1-342); settings: protein: recombinant; tags: N-terminal GST; dsDNA, one strand shown
# T4 sequence: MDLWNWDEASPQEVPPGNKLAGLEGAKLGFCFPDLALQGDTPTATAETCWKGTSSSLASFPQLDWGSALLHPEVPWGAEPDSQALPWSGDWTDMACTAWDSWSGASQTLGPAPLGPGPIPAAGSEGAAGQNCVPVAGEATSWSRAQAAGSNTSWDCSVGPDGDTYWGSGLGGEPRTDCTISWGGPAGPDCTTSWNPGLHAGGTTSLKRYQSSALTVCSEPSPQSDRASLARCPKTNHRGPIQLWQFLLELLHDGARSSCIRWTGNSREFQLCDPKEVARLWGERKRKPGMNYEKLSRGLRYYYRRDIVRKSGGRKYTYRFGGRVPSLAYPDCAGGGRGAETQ
# Method in brief: as §1
# ELF3 = biological target: T5, ELF3 (Homo sapiens, UniProt P78545 1-371); settings: protein: recombinant; tags: N-terminal GST; dsDNA, one strand shown
# T5 sequence: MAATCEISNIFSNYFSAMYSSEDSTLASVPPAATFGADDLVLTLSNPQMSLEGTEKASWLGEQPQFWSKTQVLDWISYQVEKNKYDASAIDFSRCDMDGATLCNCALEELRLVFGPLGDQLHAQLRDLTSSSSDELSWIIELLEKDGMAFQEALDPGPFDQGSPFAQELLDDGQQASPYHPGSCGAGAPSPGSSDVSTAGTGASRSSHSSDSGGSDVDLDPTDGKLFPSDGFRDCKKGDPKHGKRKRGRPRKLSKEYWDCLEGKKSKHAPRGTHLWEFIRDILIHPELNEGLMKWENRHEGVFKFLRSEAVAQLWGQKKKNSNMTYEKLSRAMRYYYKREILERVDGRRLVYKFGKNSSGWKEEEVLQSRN
# Method in brief: as §1
# ETV1 = ETV1 (Homo sapiens, UniProt P50549 1-477); settings: protein: recombinant; tags: N-terminal GST; dsDNA, one strand shown
# Method in brief: as §1
# ERF = biological target: T6, ERF (Homo sapiens, UniProt P50548 1-548); settings: protein: recombinant; tags: N-terminal GST; dsDNA, one strand shown
# T6 sequence: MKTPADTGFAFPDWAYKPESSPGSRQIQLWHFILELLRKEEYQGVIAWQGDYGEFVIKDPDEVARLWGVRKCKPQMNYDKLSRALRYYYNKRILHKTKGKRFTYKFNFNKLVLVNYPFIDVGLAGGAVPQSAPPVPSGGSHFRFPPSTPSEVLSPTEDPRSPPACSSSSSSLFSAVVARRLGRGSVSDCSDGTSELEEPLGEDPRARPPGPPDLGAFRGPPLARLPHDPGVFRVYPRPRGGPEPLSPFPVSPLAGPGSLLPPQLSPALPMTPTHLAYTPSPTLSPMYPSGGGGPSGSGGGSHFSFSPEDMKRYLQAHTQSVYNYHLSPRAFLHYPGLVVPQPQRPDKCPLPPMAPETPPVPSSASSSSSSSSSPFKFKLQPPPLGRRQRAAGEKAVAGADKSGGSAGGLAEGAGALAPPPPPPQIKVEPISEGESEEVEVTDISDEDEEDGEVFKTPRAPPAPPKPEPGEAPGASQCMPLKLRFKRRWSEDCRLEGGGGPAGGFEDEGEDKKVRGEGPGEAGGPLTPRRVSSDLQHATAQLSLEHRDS
# Method in brief: as §1
# ETV3L = biological target: T7, ETV3L (Homo sapiens, UniProt Q6ZN32 1-361); settings: protein: recombinant; tags: N-terminal GST; dsDNA, one strand shown
# T7 sequence: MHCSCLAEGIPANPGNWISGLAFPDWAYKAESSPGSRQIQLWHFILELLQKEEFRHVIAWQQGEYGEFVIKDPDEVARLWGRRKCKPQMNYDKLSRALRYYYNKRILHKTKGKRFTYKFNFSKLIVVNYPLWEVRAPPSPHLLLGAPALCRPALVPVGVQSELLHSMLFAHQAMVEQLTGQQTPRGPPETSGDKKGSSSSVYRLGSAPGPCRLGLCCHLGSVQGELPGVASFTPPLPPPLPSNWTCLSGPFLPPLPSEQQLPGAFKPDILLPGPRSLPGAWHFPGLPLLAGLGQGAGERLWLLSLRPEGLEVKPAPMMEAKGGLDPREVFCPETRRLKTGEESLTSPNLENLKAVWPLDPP
# Method in brief: as §1
# ETS2 = biological target: T8, ETS2 (Homo sapiens, UniProt P15036 1-469); settings: protein: recombinant; tags: N-terminal GST; dsDNA, one strand shown
# T8 sequence: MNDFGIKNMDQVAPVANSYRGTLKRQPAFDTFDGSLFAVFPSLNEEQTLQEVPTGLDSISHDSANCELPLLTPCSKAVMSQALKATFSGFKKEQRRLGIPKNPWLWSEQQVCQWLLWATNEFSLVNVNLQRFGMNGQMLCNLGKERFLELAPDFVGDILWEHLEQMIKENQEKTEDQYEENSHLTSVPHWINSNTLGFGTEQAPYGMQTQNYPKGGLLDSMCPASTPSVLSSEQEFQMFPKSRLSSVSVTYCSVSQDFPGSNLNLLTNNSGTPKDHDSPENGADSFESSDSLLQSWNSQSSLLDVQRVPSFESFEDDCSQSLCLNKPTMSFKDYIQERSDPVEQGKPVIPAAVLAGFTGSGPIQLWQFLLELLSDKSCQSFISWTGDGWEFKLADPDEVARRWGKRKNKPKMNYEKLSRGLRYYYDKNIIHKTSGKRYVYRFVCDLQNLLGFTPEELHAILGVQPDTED
# Method in brief: as §1
# SPDEF = biological target: T9, SPDEF (Homo sapiens, UniProt O95238 1-335); settings: protein: recombinant; tags: N-terminal GST; dsDNA, one strand shown
# T9 sequence: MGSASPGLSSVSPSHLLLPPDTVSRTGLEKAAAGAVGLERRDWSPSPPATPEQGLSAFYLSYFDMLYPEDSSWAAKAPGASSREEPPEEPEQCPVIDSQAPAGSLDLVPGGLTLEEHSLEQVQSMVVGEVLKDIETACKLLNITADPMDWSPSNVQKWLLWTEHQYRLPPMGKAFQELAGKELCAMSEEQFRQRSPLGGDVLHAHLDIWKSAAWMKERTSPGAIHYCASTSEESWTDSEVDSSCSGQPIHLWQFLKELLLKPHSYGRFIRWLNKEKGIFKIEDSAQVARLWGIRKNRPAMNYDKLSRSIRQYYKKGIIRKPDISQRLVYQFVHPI
# Method in brief: as §1
# ETV7 = biological target: T10, ETV7 (Homo sapiens, UniProt Q9Y603 1-341); settings: protein: recombinant; tags: N-terminal GST; dsDNA, one strand shown
# T10 sequence: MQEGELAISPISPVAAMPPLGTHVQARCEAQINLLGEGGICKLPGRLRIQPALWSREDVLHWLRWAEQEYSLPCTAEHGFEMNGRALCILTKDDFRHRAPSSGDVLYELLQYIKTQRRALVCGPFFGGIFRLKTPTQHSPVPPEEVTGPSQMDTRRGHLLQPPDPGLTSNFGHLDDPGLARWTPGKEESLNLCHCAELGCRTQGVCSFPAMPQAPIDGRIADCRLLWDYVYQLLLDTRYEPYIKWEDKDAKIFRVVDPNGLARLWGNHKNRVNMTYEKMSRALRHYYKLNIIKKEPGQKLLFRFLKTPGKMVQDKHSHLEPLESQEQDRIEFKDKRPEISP
# Method in brief: as §1
# ELF5 = biological target: T11, ELF5 (Homo sapiens, UniProt Q9UKW6-2 1-255); settings: protein: recombinant; tags: N-terminal GST; dsDNA, one strand shown
# T11 sequence: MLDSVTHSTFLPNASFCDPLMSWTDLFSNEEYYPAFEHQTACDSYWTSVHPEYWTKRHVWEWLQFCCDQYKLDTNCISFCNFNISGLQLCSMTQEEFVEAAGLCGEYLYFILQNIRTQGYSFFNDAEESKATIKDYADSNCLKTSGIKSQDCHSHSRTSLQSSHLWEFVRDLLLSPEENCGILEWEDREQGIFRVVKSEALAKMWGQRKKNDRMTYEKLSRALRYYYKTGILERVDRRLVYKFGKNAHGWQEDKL
# Method in brief: as §1
# ETV3 = biological target: T12, ETV3 (Homo sapiens, UniProt P41162-2 1-143); settings: protein: recombinant; tags: N-terminal GST; dsDNA, one strand shown
# T12 sequence: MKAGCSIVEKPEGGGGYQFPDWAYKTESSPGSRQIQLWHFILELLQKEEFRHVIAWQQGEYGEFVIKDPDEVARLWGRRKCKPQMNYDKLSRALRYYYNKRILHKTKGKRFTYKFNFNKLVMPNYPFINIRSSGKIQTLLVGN
# Method in brief: as §1
# ETV6 = ETV6 (Homo sapiens, UniProt P41212 1-452); settings: protein: recombinant; tags: N-terminal GST; dsDNA, one strand shown
# Method in brief: as §1
# ELF4, sequence (Q99607 whole entry): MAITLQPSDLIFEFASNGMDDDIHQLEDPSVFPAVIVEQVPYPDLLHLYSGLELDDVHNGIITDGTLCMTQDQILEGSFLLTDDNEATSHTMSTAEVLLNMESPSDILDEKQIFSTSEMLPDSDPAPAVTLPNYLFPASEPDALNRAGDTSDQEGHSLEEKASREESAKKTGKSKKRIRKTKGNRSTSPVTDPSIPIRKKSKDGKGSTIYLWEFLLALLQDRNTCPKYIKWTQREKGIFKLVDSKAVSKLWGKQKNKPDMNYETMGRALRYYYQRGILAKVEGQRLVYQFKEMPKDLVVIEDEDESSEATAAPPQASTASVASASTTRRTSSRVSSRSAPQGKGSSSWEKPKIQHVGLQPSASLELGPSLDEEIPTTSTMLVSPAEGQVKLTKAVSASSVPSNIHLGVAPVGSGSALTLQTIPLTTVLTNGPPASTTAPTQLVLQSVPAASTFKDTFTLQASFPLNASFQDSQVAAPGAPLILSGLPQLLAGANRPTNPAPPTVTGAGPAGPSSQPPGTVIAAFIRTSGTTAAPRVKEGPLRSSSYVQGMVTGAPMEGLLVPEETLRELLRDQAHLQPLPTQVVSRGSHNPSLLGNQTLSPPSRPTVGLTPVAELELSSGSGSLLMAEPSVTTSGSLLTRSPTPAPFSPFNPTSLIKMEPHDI
# ETV5, sequence (P41161 whole entry): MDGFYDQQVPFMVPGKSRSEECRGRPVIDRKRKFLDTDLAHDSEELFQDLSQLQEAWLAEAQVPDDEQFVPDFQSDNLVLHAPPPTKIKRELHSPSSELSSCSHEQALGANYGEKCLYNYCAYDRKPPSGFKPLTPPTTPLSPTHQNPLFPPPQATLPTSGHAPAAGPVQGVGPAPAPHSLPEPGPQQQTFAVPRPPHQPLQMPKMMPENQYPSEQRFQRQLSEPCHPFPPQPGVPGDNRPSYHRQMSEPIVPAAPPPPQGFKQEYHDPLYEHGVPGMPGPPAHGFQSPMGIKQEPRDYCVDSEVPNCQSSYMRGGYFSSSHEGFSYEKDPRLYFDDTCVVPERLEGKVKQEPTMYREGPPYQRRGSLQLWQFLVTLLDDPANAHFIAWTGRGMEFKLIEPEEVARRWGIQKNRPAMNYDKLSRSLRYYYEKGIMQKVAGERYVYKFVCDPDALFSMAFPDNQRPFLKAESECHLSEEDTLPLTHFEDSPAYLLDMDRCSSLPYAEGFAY
# HSF1, sequence (Q00613 whole entry): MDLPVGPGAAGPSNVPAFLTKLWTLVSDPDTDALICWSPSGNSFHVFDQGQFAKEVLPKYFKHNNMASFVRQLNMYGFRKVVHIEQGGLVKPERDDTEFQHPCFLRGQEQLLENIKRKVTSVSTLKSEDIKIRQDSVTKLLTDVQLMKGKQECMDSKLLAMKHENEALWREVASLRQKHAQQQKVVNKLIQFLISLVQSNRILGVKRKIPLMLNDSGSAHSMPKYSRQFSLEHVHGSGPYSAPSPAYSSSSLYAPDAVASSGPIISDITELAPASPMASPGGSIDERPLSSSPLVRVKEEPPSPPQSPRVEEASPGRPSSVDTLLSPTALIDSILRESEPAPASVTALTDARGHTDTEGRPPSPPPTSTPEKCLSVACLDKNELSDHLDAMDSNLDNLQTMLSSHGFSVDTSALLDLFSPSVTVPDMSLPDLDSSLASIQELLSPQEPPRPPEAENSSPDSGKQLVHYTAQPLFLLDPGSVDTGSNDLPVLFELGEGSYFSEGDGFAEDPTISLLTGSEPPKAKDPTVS
# ETV6, sequence (P41212 whole entry): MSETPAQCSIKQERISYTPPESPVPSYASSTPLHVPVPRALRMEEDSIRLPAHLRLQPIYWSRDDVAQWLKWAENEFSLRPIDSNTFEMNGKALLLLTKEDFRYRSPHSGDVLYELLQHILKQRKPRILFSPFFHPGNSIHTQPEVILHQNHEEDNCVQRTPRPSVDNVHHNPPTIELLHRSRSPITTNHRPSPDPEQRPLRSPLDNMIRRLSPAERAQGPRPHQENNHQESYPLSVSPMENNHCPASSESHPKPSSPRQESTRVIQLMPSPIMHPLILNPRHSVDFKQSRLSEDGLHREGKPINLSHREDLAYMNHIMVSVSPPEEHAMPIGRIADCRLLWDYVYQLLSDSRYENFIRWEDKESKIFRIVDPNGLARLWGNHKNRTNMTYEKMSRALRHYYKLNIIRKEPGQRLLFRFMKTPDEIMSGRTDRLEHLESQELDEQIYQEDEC
# ETV1, sequence (P50549 whole entry): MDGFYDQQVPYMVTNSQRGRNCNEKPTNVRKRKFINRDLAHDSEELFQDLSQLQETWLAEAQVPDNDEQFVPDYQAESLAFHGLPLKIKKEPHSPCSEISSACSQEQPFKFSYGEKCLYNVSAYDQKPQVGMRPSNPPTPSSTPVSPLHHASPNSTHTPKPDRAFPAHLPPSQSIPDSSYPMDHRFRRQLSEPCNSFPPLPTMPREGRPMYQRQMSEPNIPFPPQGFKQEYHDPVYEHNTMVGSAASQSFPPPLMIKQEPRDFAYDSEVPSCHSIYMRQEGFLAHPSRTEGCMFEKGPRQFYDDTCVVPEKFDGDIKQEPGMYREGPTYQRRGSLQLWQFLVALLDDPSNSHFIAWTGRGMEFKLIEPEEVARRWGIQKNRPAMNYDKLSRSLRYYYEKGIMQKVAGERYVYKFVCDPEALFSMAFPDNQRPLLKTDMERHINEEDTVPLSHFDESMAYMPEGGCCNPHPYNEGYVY
sequence,measurement,setting,value
CCACTG,binding signal,FEV,"1.19 fold enrichment (6-mer frequency, TF over GST control)"
same,binding signal,ETV5,"1.15 fold enrichment (6-mer frequency, TF over GST control)"
same,binding signal,HSF1,"1.08 fold enrichment (6-mer frequency, TF over GST control)"
same,binding signal,SPIC,"1.34 fold enrichment (6-mer frequency, TF over GST control)"
same,binding signal,ELF4,"1.2 fold enrichment (6-mer frequency, TF over GST control)"
same,binding signal,ELK4,"1.18 fold enrichment (6-mer frequency, TF over GST control)"
same,binding signal,ETV2,"1.17 fold enrichment (6-mer frequency, TF over GST control)"
same,binding signal,ELF3,"1.04 fold enrichment (6-mer frequency, TF over GST control)"
same,binding signal,ETV1,"1.31 fold enrichment (6-mer frequency, TF over GST control)"
same,binding signal,ERF,"1.22 fold enrichment (6-mer frequency, TF over GST control)"
same,binding signal,ETV3L,"1.15 fold enrichment (6-mer frequency, TF over GST control)"
same,binding signal,ETS2,"1.16 fold enrichment (6-mer frequency, TF over GST control)"
same,binding signal,SPDEF,"1.14 fold enrichment (6-mer frequency, TF over GST control)"
same,binding signal,ETV7,"1.1 fold enrichment (6-mer frequency, TF over GST control)"
same,binding signal,ELF5,"1.09 fold enrichment (6-mer frequency, TF over GST control)"
same,binding signal,ETV3,"1.15 fold enrichment (6-mer frequency, TF over GST control)"
same,binding signal,ETV6,"1.22 fold enrichment (6-mer frequency, TF over GST control)"
